Laboratory results: PubChem BioAssay

Each compound was assayed against Neurogenic locus notch homolog protein 3 (Homo sapiens) (UniProt Q9UM47) (assay: small molecules binding NOTCH3 protein – biochemical, 635/667 nm fluorescence, primary screen (AID 1096)). Conditions: small-molecule microarray, 635 nm fluorescence, higher = more signal.
Chain of Neurogenic locus notch homolog protein 3 (Homo sapiens) (Q9UM47 whole entry, looked up): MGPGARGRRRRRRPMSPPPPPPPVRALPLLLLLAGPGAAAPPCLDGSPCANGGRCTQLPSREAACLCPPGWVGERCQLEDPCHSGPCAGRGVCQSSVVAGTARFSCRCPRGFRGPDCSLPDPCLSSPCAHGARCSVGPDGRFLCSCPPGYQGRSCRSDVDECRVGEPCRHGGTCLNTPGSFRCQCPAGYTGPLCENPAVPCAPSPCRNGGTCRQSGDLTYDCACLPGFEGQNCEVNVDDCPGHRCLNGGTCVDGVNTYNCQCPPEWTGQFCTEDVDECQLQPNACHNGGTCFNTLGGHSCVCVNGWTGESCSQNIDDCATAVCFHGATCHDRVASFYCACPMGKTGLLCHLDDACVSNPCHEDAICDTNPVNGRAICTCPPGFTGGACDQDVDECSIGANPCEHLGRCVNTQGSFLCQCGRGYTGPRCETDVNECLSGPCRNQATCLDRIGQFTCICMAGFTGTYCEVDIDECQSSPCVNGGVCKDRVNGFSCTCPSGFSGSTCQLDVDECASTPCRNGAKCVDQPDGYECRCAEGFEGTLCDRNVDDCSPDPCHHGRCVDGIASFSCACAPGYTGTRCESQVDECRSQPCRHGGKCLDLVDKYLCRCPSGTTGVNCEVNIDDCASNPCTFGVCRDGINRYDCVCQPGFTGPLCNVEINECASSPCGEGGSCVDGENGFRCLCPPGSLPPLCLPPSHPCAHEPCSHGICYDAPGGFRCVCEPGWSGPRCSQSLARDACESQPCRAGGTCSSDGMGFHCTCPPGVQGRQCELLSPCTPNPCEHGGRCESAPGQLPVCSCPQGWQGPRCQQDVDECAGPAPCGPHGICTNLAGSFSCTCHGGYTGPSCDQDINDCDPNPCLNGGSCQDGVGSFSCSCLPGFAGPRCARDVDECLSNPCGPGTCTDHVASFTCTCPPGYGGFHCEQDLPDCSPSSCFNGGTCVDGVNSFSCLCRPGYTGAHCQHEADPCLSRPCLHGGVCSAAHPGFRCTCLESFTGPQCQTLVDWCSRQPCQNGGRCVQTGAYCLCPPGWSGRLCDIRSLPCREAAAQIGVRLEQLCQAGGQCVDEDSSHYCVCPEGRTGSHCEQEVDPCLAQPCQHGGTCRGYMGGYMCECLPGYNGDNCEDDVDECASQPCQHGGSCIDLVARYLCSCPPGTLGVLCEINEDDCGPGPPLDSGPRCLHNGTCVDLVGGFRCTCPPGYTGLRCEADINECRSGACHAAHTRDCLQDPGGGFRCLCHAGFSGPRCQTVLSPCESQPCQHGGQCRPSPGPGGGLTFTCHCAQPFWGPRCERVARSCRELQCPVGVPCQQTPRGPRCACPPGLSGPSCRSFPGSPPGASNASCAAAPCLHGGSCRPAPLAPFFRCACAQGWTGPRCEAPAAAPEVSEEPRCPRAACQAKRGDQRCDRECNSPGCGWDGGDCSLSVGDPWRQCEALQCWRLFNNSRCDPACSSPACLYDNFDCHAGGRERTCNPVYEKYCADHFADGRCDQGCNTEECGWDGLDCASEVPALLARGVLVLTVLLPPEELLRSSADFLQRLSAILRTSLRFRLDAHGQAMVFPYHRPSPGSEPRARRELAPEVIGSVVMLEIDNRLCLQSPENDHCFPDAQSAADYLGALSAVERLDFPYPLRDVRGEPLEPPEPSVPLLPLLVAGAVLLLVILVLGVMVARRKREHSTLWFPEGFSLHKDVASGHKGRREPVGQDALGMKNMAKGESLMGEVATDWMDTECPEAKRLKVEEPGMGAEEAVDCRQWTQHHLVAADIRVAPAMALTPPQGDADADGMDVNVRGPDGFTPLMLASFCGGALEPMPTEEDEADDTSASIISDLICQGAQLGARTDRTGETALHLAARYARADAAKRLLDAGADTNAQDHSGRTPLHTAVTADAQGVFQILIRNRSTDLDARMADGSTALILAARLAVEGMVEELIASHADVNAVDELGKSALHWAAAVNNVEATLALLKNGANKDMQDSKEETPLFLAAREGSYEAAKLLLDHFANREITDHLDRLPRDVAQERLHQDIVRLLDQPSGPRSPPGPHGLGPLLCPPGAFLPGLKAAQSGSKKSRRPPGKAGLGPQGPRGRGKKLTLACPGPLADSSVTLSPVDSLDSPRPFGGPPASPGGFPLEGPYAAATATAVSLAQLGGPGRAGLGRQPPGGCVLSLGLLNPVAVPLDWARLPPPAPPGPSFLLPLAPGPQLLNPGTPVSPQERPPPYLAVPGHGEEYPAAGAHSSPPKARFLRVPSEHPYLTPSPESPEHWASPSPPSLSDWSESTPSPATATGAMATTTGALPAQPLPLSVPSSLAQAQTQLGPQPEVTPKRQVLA

Compared with `COc1cc2c(cc1OC)CN(C(=O)[C@@H]1[C@H]3C(=O)O[C@H](c4ccccc4)[C@H](c4ccccc4)N3[C@H](c3ccc(OCCO)cc3)[C@@]13C(=O)Nc1ccc(C#CC4(O)CCCCCC4)cc13)CC2`, `O=C1O[C@@H](c2ccccc2)[C@@H](c2ccccc2)N2[C@@H](c3ccc(OCCO)cc3)[C@]3(C(=O)Nc4ccccc43)[C@@H](C(=O)O)[C@H]12` is lower in composite z-score: 1.08 for the first, -0.239 for the second.

Compared with `C=C(/C(=C/C[C@H](OC(C)=O)c1cccc(OCCO)c1)c1cnc2ccccc2c1)C(C)C`, `C=C(/C(=C/C[C@@H](OC(C)=O)c1cccc(OCCO)c1)c1cc(C(=O)OC)ccc1OC)C(C)C` is lower in composite z-score: 0.778 for the first, 0.666 for the second.

First: OCCCC1=CC(c2ccc(CN3CCCC3)cc2)N(Cc2sc3ccccc3c2Cl)CC1 (configuration not stated)
Second: CN1C(=O)C2C=CC(C(O)c3cccc4ccccc34)N(N3CCCCC3)C2C1=O (configuration not stated)
The composite z-score of the first is lower: 0.686 for the first, 1.1 for the second.

First: CCOC(=O)C[C@H]1[C@H](OC(=O)c2ccccc2-c2ccccc2)[C@@H](NC(=O)C2CCCCC2)c2cc(OCCCO)ccc2N1C(=O)Cc1ccc(OC)cc1
Second: CCOC(=O)C[C@H]1[C@H](OC(=O)c2cc3ccccc3oc2=O)[C@@H](NC(=O)c2ccc(-c3ccccc3)cc2)c2cc(OCCCO)ccc2N1C(=O)c1ccc2ccccc2n1
The composite z-score of the first is lower: -0.292 for the first, 1.05 for the second.

Going from `CC1=C([C@H](O)CCc2ccccc2)[C@H](CO)[C@@H]2C(=O)N(C)C(=O)[C@@H]2C1` to `O=C1OCC=C[C@H]2OC34C=CCN(Cc5ccccc5)C(=O)[C@H]3N(CCCCCCO)C(=O)[C@@H]4[C@@H]12` (some centres not stated), the composite z-score falls from 0.394 to -0.153.

First: CC[C@H]1C2=C3C(CC[C@H]4C(OCc5ccc(F)cc5C(F)(F)F)OC[C@](C)([C@@H]34)N(C(=O)OC(C)(C)C)C2)C(COC)C1COC (some centres not stated)
Second: O=C(NCC(F)(F)F)[C@@H]1c2ccccc2C(=O)N(Cc2cc(F)cc(C(F)(F)F)c2)[C@H]1c1ccc(CO)cc1
The composite z-score of the first is higher: 0.949 for the first, -1.13 for the second.

First: C=CCOC(=O)[C@H]1[C@@H]2C(=O)O[C@@H](c3ccccc3)[C@@H](c3ccccc3)N2[C@@H](c2ccc(OCCOC(=O)[C@H]3C[C@H]4C(=O)N[C@@H](CCCCNC(C)=O)C(=O)N4[C@H]3c3ccc(O)cc3)cc2)[C@]12C(=O)Nc1ccccc12
Second: COCCOC(=O)N1C(=O)[C@@]2(c3cc(C#CC4(O)CCCCCC4)ccc31)[C@H](c1ccc(O)cc1)N1[C@H](c3ccccc3)[C@H](c3ccccc3)OC(=O)[C@H]1[C@@H]2C(=O)NC[C@H](O)c1ccccc1
The composite z-score of the first is lower: 0.991 for the first, 1.06 for the second.

Going from `[N-]=[N+]=Nc1ccccc1[C@@H]1OC(c2ccc(OCCCO)cc2)=N[C@]1(Cc1ccccc1)C(=O)NCC(O)CO` (some centres not stated) to `CC(C)(C)OC(=O)CC[C@@]1(C(=O)NCc2ccccc2)N=C(c2ccc(OCCCO)cc2)O[C@@H]1c1ccccc1N=[N+]=[N-]`, the composite z-score rises from 0.0643 to 1.05.

Going from `COc1ccc(C(O)C2C=CC3C(=O)N(c4ccccc4)C(=O)C3N2Nc2ccc([N+](=O)[O-])cc2)cc1` (configuration not stated) to `Cc1ccccc1C(O)C1C=CC2C(=O)N(C)C(=O)C2N1N(c1ccccc1)c1ccccc1` (configuration not stated), the composite z-score falls from 1.1 to -0.899.

Compared with `O=C1OCC=C[C@H]2OC34C=CCN(Cn5nnc6ccccc65)C(=O)[C@H]3N(CCCO)C(=O)[C@@H]4[C@@H]12` (some centres not stated), `COCCOC(=O)N1C(=O)[C@@]2(c3cc(C#CC4=CCCCC4)ccc31)[C@H](C(N)=O)[C@H]1C(=O)O[C@H](c3ccccc3)[C@H](c3ccccc3)N1[C@@H]2c1ccccc1OCCO` is higher in composite z-score: -0.579 for the first, 1.11 for the second.

Compared with `CCC[C@@H]1C[C@@]1(CCC)[C@@H](NC(=O)OCc1ccccc1)c1ccc(-c2ccccc2)cc1`, `[N-]=[N+]=NCc1ccccc1C[C@@]1(C(=O)NCc2ccccc2)N=C(c2ccc(OCCCO)cc2)O[C@@H]1c1ccccc1N=[N+]=[N-]` is higher in composite z-score: -0.621 for the first, 0.412 for the second.

Going from `COCCCNC(=O)[C@]1(CCS(=O)(=O)c2ccccc2)N=C(c2ccc(OCCCO)cc2)O[C@@H]1c1ccccc1CN=[N+]=[N-]` to `[N-]=[N+]=NCc1ccccc1C[C@@]1(C(=O)N2CCOCC2)N=C(c2ccc(OCCCO)cc2)O[C@@H]1c1ccccc1`, the composite z-score falls from 1.02 to 0.553.

Compared with `C=C(COC)/C(=C/C[C@H](OC(=O)c1ccncc1)c1ccccc1OCCO)c1cnc2ccccc2c1`, `COc1ccc(-c2nc(-c3ccccc3)c3c(c2C)CO[Si]3(C(C)C)C(C)C)cn1` is lower in composite z-score: 1.02 for the first, 0.0188 for the second.

`C[N+](C)(C)CCCCCCNC(=O)[C@H]1C[C@H]2C(=O)NCC(=O)N2[C@H]1c1ccc(O)cc1` showed a composite z-score of 1.05.
